High-throughput results: PubChem BioAssay, several laboratories
Only some compounds are listed: those with a hit (about 2.2% of all), similar ones and a draw of the others.
aSyn UTR inh = MLPCN primary screen, SNCA 5' untranslated region; 300,000 tested, 0.82% active; alpha-synuclein 5'UTR reporter, inhibitor activity; inhibition, % (tested at 7.5 µM); in the data active = inhibition above about 60%;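 note: H4 neuroglioblastoma cells stably carrying SNCA 5'UTR luciferase fusion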
APP transl inh = APP translation inhibition; inhibition, % at 2 µM; SH-SY5Y APP 5'UTR-luciferase reporter, luminescence; 190,000 tested, 0.82% active;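 active = inhibition above a set limit, derived from the sample mean plus 3 SD, cut at about 45% in these data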
Ba/F3 V617F tox = lowers viability of Ba/F3 cells expressing EpoR and JAK2V617F; ATP luminescence; inhibition, % at 5.6 µM; 220,000 tested, 1.1% active;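 active = inhibition above the campaign mean plus 3 SD over all tested compounds, cut at about 24% in these data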;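 note: cytokine-independent growth of Ba/F3 cells driven by EpoR plus mutant JAK2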
BaF3 parental = parental Ba/F3 viability inhibition as JAK2V617F counter-screen; inhibition, % at 5.6 µM; AID 1486; CellTiter-Glo ATP luminescence; 220,000 tested, 1.1% active;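 active = inhibition above a per-campaign cutoff, the mean inhibition of all tested compounds plus 3 SD, cut at about 27% in these data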
IEC-6 cytotox = kills IEC-6 intestinal cells in KLF5 counter-screen. 290,000 tested, 0.78% active. IEC-6 cytotoxicity, luminescence viability. inhibition, % at 5 µM; in the data active = inhibition above about 22%
KLF5 inh = suppresses KLF5 promoter-driven expression | DLD-1 KLF5 promoter-luciferase reporter, luminescence | inhibition, % at 5 µM | 290,000 tested, 0.23% active;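 active = inhibition above a per-plate limit of that plate's mean compound inhibition plus 3 SD, cut at about 60% in these data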;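 note: higher means less KLF5 promoter-driven luciferase light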
Each line names hits and unclear results; the compound was inactive in the other large screens.

Cc1cccc(-c2noc(-c3ccc4c(c3)OCO4)n2)c1	none
O=C(N/N=C/c1cccs1)c1cc(C2CC2)nc2ccccc12	none
NC(N)=Nc1nc(-c2ccccc2)c2ccccc2n1	none
CN(C)S(=O)(=O)N1CCN(C(=O)c2ccc3c(c2)OCO3)CC1	none (no result: APP transl inh, Ba/F3 V617F tox, BaF3 parental)
COC(=O)c1sccc1NC(=O)CNC(=O)c1ccccc1	none
N=c1c2c(n(Cc3ccccc3)c3c1CCC3)CCC2	Ba/F3 V617F tox 62.2, BaF3 parental 60.2
O=C1CCCN1CCCNC(=S)Nc1ccc(Cl)cc1Cl	none
Cc1c(Cl)cccc1NC(=S)N=Nc1c(O)n(CN2CCOCC2)c2ccccc12	aSyn UTR inh 64.5, APP transl inh 45.8
COc1ccc(N/C(N)=N/c2nc(CSc3nnc(C)s3)cc(=O)[nH]2)cc1	none
Cc1ccc(/C=C2\SC(=S)N(CCCC(=O)Nc3ccccc3C(=O)O)C2=O)cc1	aSyn UTR inh 68 (no result: APP transl inh, Ba/F3 V617F tox, BaF3 parental)
CCn1c(C)nc2cc(C(=O)N/N=C(\C)c3ccc(OC)cc3O)ccc21	aSyn UTR inh 84
CCOC(=O)c1ccc2c(c1)n(CC)c(C)[n+]2CC	BaF3 parental 36.5
COc1ccc(/C=N/Nc2cc(C)nc3ccc(OC)cc23)c(OC)c1	aSyn UTR inh 116.6 (no result: APP transl inh, Ba/F3 V617F tox, BaF3 parental)
Cc1ccc(O)c(C2=NNC(c3ccc(Cl)cc3)C2)c1 (stereo not given)	none (no result: APP transl inh)
CCOC(=O)c1ccc2c(c1)[n+](CC)c(C)n2-c1ccccc1	Ba/F3 V617F tox 38.3, BaF3 parental 75.8
CN(C)S(=O)(=O)c1ccc(C(=O)Nc2nnc(-c3cccs3)o2)cc1	none
COc1ccc(C(C(=O)NCC2CCCO2)N(C(=O)CNC(=O)c2ccco2)c2cc(C)ccc2C)cc1OC (stereo not given)	none (no result: APP transl inh, Ba/F3 V617F tox, BaF3 parental)
COc1ccccc1C(=O)COC(=O)Cn1nc(C)c([N+](=O)[O-])c1C	none (no result: APP transl inh, Ba/F3 V617F tox, BaF3 parental, IEC-6 cytotox, KLF5 inh)
Cc1ccc(-n2c(C)cc(C)c(C#N)c2=O)cc1Cl	APP transl inh 62
Cc1ccc(/C=C2\SC(=S)N(CCCC(=O)Nc3ccc(O)cc3)C2=O)cc1	aSyn UTR inh 104 (no result: APP transl inh)
COc1cccc(CN(C)C(=O)c2cc(COc3ccc4ncccc4c3)on2)c1	Ba/F3 V617F tox 54.5, BaF3 parental 71.3
CCN1CCN(C(=O)Nc2cccc3ccccc23)CC1	APP transl inh 57.2
CSc1cccc(NC(=O)C(=O)NCc2ccccc2)c1	none (no result: APP transl inh)
O=S(=O)(c1ccc(Cl)cc1)N1c2ccccc2Oc2nc3ccccc3nc21	none
Cn1c(=O)c2[nH]c(CNCc3ccccc3Cl)nc2n(C)c1=O	none
COc1ccccc1NC(=S)N(Cc1ccco1)Cc1cc2cc(C)c(C)cc2[nH]c1=O	aSyn UTR inh 91, APP transl inh 92
CCc1ccc(NC(=O)CCS(=O)(=O)c2ccc3c(c2)CCN3C(C)=O)cc1	none (no result: APP transl inh, Ba/F3 V617F tox, BaF3 parental)
CNc1nc(N/N=C/c2cc3c(cc2[N+](=O)[O-])OCO3)nc(Nc2ccccc2)n1	aSyn UTR inh 73.6
CN(C)CCN(C(=O)/C=C/c1cccs1)c1nc2c(F)cc(F)cc2s1	aSyn UTR inh 96
O=C(CN1C(=O)c2ccccc2S1(=O)=O)c1ccc(OC(F)F)cc1	aSyn UTR inh 86 (no result: APP transl inh, Ba/F3 V617F tox, BaF3 parental)
CCCCn1c(N)c(N(CCC(C)C)C(=O)CCN2C(=O)C3CC=CCC3C2=O)c(=O)[nH]c1=O (stereo not given)	none (no result: APP transl inh, Ba/F3 V617F tox, BaF3 parental, IEC-6 cytotox, KLF5 inh)
COc1cccc(C2=CC(=O)CC(C)(C)C2)n1	none (no result: APP transl inh, Ba/F3 V617F tox, BaF3 parental, IEC-6 cytotox, KLF5 inh)
O=C(Nc1ccc2c(c1)OCCO2)c1cc(F)c(F)cc1Cl	none (no result: APP transl inh, Ba/F3 V617F tox, BaF3 parental)
Cc1cc(C)cc(-n2c(C)cc(/C=N/NC(=O)CN(c3c(C)cccc3C)S(C)(=O)=O)c2C)c1	APP transl inh 90
Cc1ccc2[nH]c3c(c2c1)CN(C(=O)CN1c2ccc(F)cc2CCC1C)CC3 (stereo not given)	BaF3 parental 94.5
O=C(CCN1C(=O)c2ccccc2S1(=O)=O)Nc1ccccc1	Ba/F3 V617F tox 48, BaF3 parental 62
O=C(NCCN1C(=O)S/C(=C\c2ccc(OC(F)F)cc2)C1=O)c1cnccn1	APP transl inh 76.5
CC(C)Cc1ccc(C(C)NC(=O)Cc2ccc(S(=O)(=O)N3CCOCC3)s2)cc1 (stereo not given)	none (no result: APP transl inh, Ba/F3 V617F tox, BaF3 parental, IEC-6 cytotox, KLF5 inh)
CCCCNC(=S)N=Nc1c(O)n(Cc2ccccc2)c2ccccc12	none
COc1ccc(/C=N/NC(=O)c2ccco2)cc1COc1ccc(F)cc1	none (no result: APP transl inh, Ba/F3 V617F tox, BaF3 parental)
CCN(CC)CCSc1nnc2c3ccccc3n(Cc3ccccc3)c2n1	Ba/F3 V617F tox 29, BaF3 parental 49 (no result: APP transl inh)
CC(NS(=O)(=O)c1cccc(S(=O)(=O)c2ccccc2)c1)C(=O)O (stereo not given)	BaF3 parental 30.9
Cc1ccc2nc(NC(=O)c3ccco3)sc2c1	aSyn UTR inh 85
N/C(=N\OC(=O)c1ccc(Cl)cc1)c1ccccn1	aSyn UTR inh 62.5
CC(=O)Nc1ccc(NC(=O)C2CCCN2C(=O)Nc2ccc(F)c([N+](=O)[O-])c2)cc1 (stereo not given)	none
O=C(Nc1cc(S(=O)(=O)Nc2ccc(Cl)cc2)ccc1N1CCCCC1)c1ccc(F)cc1	none
CCC(=O)NC(=S)NNC(=O)c1ccc(OC)cc1	none
N=c1c2c(n(Cc3cccc(Cl)c3)c3c1CCC3)CCCC2	aSyn UTR inh inconclusive, Ba/F3 V617F tox 71.8, BaF3 parental 61.0
CCN(C(=O)COC(=O)c1nn(-c2ccccc2)c(=O)c2ccccc12)C1CCS(=O)(=O)C1 (stereo not given)	none (no result: APP transl inh)
CCOC(=O)CON1C(=O)C(=O)N(OCC(=O)OCC)[C@H]2CCCC[C@H]21	none (no result: APP transl inh)
O=C(CN1C(=O)c2ccccc2S1(=O)=O)c1ccc(F)cc1	aSyn UTR inh 92 (no result: APP transl inh)
Cc1cccc(C)c1-n1c(C)cc(/C=N\Nc2ccc([N+](=O)[O-])cn2)c1C	none
CCc1cc(C)cc(OCCOc2ccccc2/C=N/NC(C)=O)c1	none (no result: APP transl inh, Ba/F3 V617F tox, BaF3 parental)
CC(C)CN1C(=O)NC(NC(=O)c2ccco2)(C(F)(F)F)C1=O (stereo not given)	BaF3 parental 95
O=C(Nc1ccc(NC(=O)c2sc3ccccc3c2Cl)cc1Cl)c1ccco1	none
CCOc1cc(C(=O)N/N=C(\C)Cc2ccc(OC)cc2)cc(OCC)c1OCC	APP transl inh 86
CCN1CCN(CCCN(Cc2ccco2)C(=S)Nc2ccc(C)c(Cl)c2)CC1	Ba/F3 V617F tox 37, BaF3 parental 32
CC(=O)Nc1cc[n+](C(C)C(=O)c2ccc(Br)cc2)cc1 (stereo not given)	Ba/F3 V617F tox 40, BaF3 parental 37
COCCn1cnc2c1c(=O)[nH]c(=O)n2Cc1ccccc1	none (no result: APP transl inh, Ba/F3 V617F tox, BaF3 parental)
Cc1sc(NC(=O)c2ccc(=O)n(C)n2)nc1-c1ccccc1	Ba/F3 V617F tox 43.9, BaF3 parental 44.7
Cc1ccc(NC(=O)CN(C)C(=O)Cn2ncc(Cl)c(Cl)c2=O)cc1	aSyn UTR inh 81.7, APP transl inh 96.4
COc1cccc(-c2nc(-c3ccccc3)no2)c1	none
C=CCNc1cc(N2CCCC2)ccc1[N+](=O)[O-]	APP transl inh 57
O=C(OCCN1C(=O)c2cccc3c(N4CCOCC4)ccc(c23)C1=O)c1ccc(Cl)cc1	APP transl inh 50
COc1ccc2ccc(OC)c(/C=N/n3cnnc3)c2c1	none (no result: APP transl inh, Ba/F3 V617F tox, BaF3 parental)
CC(=O)Nc1nc2ccccc2n1Cc1ccccc1C	aSyn UTR inh 67
COc1ccc2[nH]c(C(=O)N/N=C/c3ccccc3OC)cc2c1	none (no result: APP transl inh, Ba/F3 V617F tox, BaF3 parental)
Cc1cc(C)c2c(=O)[nH]c(SCC(=O)N3CCOCC3)nc2n1	none
O=C(/C=C/c1ccccc1)NC(=S)NNC(=O)c1cnccn1	aSyn UTR inh 87 (no result: APP transl inh)
CSc1ccc(/C=N/Nc2cccc(C(=O)O)c2)cc1	none (no result: aSyn UTR inh)
COc1ccc(NC(=O)n2ncc3c(C)cccc32)cc1OC	none (no result: APP transl inh, Ba/F3 V617F tox, BaF3 parental)
